Compound activity from PubChem BioAssay.
Compounds with a hit are over-represented: about 19% of the library has one in this group of screens.
TDP1 cell noCPT – qHTS for Inhibitors of human tyrosyl-DNA phosphodiesterase 1 (TDP1): qHTS in cells in absence of CPT; AID 686978, 2013; DT40 Tdp1-/- hTDP1 cells, no CPT, ATP luminescence, 48 h; 15% of 420,000 active; Potency, µM (top dose mostly 46.2 µM), for the others: at the top dose activity change, negative = growth inhibition, most hits filed as inhibitors; further: potency means the concentration at half of the fitted maximal effect; nearly all actives have a fitted effect of over 55% in size
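Cells were dispensed at 400 per well, compounds added by pin tool, plates incubated ≥48 hr at 37 °C, then CellTiter-Glo added for 30 min at room temperature before luminescence reading. Line: DT40 Tdp1-/- complemented with hTDP1; camptothecin omitted.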
HT1080 IDH1KD tx – toxicity to HT-1080 IDH1 knockdown cells (counter line); HT-1080 IDH1 knockdown viability, ATP luminescence, 48 h; Potency, µM (highest dose often 46.1 µM), inactives show top-dose activity, negative = toxicity, usual class: cytotoxic; 2% of 360,000 active; AID 686971;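 further: potency means the concentration at half of the fitted maximal effect; 0% = DMSO wells and -100% = cell-free medium wells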
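HT-1080-IDH1KD cells (IDH1 knocked down), 750/well in RPMI with 5% FBS, treated with compound 48 h at 37 degrees C. Viability by CellTiter-Glo luminescence, normalised to DMSO and no-cell wells; concentration-response curves classed.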
IL-1B inflam inh – blocks inflammasome-driven IL-1 beta release. activity change, % at 57.5 µM. AID 743279. THP-1 LPS/ATP IL-1B secretion, AlphaLISA, 16 h; stronger effect = lower value. 4.7% of 360,000 active; in the data active means activity change below about -50%; inconclusive means mostly about -30% to -49%
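THP-1 cells pretreated 1 hr with compounds (up to 57.5 uM final), then stimulated with LPS (250 ng/mL final) plus ATP (1.25 mM final); secreted IL-1B measured by AlphaLISA after 16 hr, decreased signal indicating inhibition.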
HT1080NT lethal – kills 2HG-producing HT-1080-NT fibrosarcoma cells | HT-1080-NT fibrosarcoma viability, CellTiter-Glo ATP luminescence, 48 h | Potency, µM (series often up to 46.1 µM), without a hit: at the highest dose activity, negative = less viability, actives largely listed as cytotoxic | AID 686970 | 1.6% of 360,000 active;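 further: NT is the 2HG producing partner of a matched IDH1 knockdown line; potency means the concentration at half of the fitted maximal effect; 0% = DMSO-treated cells and -100% = media-only wells without cells; nearly all actives have a fitted effect of over 55% in size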
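Toxicity toward the 2HG-producing NT line was scored as %Activity, normalised to DMSO and no-cell wells, from CellTiter-Glo luminescence after 48 hours' treatment.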
TDP1 cell CPT – growth inhibition of DT40 Tdp1-/-;hTDP1 cells with camptothecin (screen for TDP1 inhibitors); chicken DT40 Tdp1-/-;hTDP1 cells + 20 nM CPT, ATP luminescence, 48 h; Potency, µM (series often up to 46.2 µM), for inactives: at the highest dose activity change, negative = growth inhibition, most hits filed as inhibitors; 12% of 420,000 active; further: potency means the concentration at half of the fitted maximal effect; nearly all actives have a fitted effect of over 55% in size
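Chicken DT40 Tdp1-/- cells stably complemented with human TDP1 were seeded at 400 cells/well in medium containing 20 nM camptothecin, exposed to pin-transferred compounds, and grown at 37 °C for at least 48 hr. Viability was read as ATP luminescence.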
* = called active by the depositor; i = inactive; ? = inconclusive; · = not tested or not shown. Unless noted, the call rests on the fitted dose curve; in most records, active means well fitted curve in the direction sought with a large enough effect; inconclusive means small, poorly fitted or top-dose-only effect, or another doubt; inactive means no such curve, though single readings can be large; an effect the other way counts as inactive or inconclusive. Unless noted, on the % scale 0 is the no-effect control and ±100 the full control effect.

SMILES	TDP1 cell noCPT	HT1080 IDH1KD tx	IL-1B inflam inh	HT1080NT lethal	TDP1 cell CPT
CCNc1nc(NCC)nc(-n2nc(C)cc2C)n1	2.6µM*	0.89µM*	-2	2µM*	2.3µM*
COC(=O)c1ccc(C23CC4(C2)[C@H](CN(C)[C@@H]4c2ccccc2)C3c2ccc(Cl)nc2)cc1 (some centres undefined)	15µM*	-1%	4	-1%	?
COc1ccccc1NS(=O)(=O)c1cccc(C(=O)N(C)Cc2cccs2)c1	23µM*	-6%	16	-2%	23µM*
CCN(CC(=O)Nc1ccc2c(c1)OCCO2)C(=O)c1cc(S(=O)(=O)N2CCOCC2)ccc1F	-2%	0%	-1	2%	1%
CC(C)(C)OCC(NC(=O)C(CC(N)=O)NC(=O)OC(C)(C)C)C(=O)OC(C)(C)C (centres undefined)	-9%	2%	-11	0%	-10%
COc1nc(OC)nc(Oc2ccc(Cl)cc2[N+](=O)[O-])n1	-1%	-4%	-3	7%	1%
CN1C2CCC1CC(NC(=O)c1cc(Cl)cc3[nH]cnc13)C2 (centres undefined)	-19%	1%	-13	-2%	-14%
CCCN(CC1CC1)C(=O)COC(=O)c1[nH]c(C)c(C(=O)OCC)c1C	?	3%	-2	10%	?
O=C(COc1ccc(Cl)cc1)Nc1ccc(N2CCN(C(=O)c3ccco3)CC2)cc1	13µM*	-11%	?	?	10µM*
O=C(CCNc1ccccc1)c1cccc([N+](=O)[O-])c1	16µM*	?	-5	-7%	18µM*
COc1ccc2[nH]c(=O)c(CN(Cc3ccccc3OC)Cc3nnnn3CC3CCCO3)cc2c1 (centres undefined)	?	-16%	?	4%	23µM*
COc1ccc2cc(S(=O)(=O)N3CCCCC3)ccc2c1S(=O)(=O)N1CCCCC1	?	-1%	-14	-1%	21µM*
COc1ccccc1C1(CCN=Cc2ccc(N(C)C)cc2)CCOC(C)(C)C1 (centres undefined)	-11%	-2%	-64*	-5%	-22%
CCOc1ccc(CCNC(=O)Cn2c(=O)oc3ccccc32)cc1OCC	9%	-7%	17	22%	-2%
Fc1cc(Br)ccc1NC(=S)Nc1ccccc1	?	16%	0	18%	-8%
CC(C)C(NS(C)(=O)=O)c1nnc2n1CCN(Cc1ccc3cccnc3c1)CC2 (centres undefined)	-13%	·	·	·	9%
Cc1ccc(-n2nnnc2-c2cnc(N3CCCC3)nc2C(F)(F)F)cc1	12µM*	?	-25	-18%	23µM*
COc1ccc(-c2nc3sc(CCNC(=O)c4cc(OC)c(OC)c(OC)c4)c(C)n3n2)cc1	16µM*	·	·	·	23µM*
Cn1c(=O)c([N+](=O)[O-])c(N2CCN(Cc3ccc4c(c3)OCO4)CC2)c2ccccc21	8.2µM*	-16%	-22	-18%	13µM*
COc1ccc(OC)c2nc3c(C(=O)NCCN(C)C)cccc3nc12	2.6µM*	21µM*	-100*	?	1.6µM*
OCCSc1nnc(Nc2ccccc2)s1	-18%	9%	5	19%	-8%
C#CCN(C(=O)c1cc(COc2ccc(C)c(C)c2)on1)C1CCCCC1	23µM*	2%	i	-1%	?
C=CCC[C@@H](Cc1ccc(F)cc1)C(=O)OC[C@H](C)NC(=O)[C@H](CC=C)CC(=O)N(CCO)Cc1ccccc1	?	-1%	?	-8%	18µM*
Cc1cc(C(=O)COc2ccccc2C#N)c(C)n1C1CC1	?	-9%	-6	-11%	?
CCOC(=O)c1cc(CC)sc1/N=C/c1c(O)ccc2ccccc12	?	18µM*	14	-29%	1%
CS(=O)(=O)N1CCc2cc(C(=O)Nc3ccc(Cl)c(C(F)(F)F)c3)ccc21	8.2µM*	·	·	·	18µM*
COc1ccc(-c2cc(C(F)(F)F)n3nc(C(=O)N4CCN(C(=O)c5ccco5)CC4)cc3n2)cc1	21µM*	7%	-15	16%	15µM*
COCCNC(=O)CCn1c(=O)c2cc(OC)c(OC)cc2n(CC(=O)Nc2ccc(Cl)cc2F)c1=O	-15%	·	·	·	7%
